From PubChem BioAssay
HepG2 viability: counter-screen for TGF-b inhibitors: cytotoxicity in HepG2 cells; HepG2 CAGA-GFP viability, ATP luminescence, 18 h; Potency, µM (titrated, usually from 46.1 µM), usual class: cytotoxic; 410,000 tested, 0.76% active; AID 588856
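HepG2 CAGA-GFP cells (1000/well, DMEM with 1% FBS) received compound, then TGF-beta at 500 pg/mL final, and were incubated 18 hours at 37 degrees C. Viability was read by CellTiter-Glo luminescence. Media-only wells were set as complete cell-killing and DMSO as no toxicity.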
HT1080 IDH1KD tx: kills HT-1080 cells with IDH1 knockdown | HT-1080 IDH1 knockdown viability, ATP luminescence, 48 h | Potency, µM (series often up to 46.1 µM), actives largely listed as cytotoxic | 360,000 tested, 2% active
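Assay cells: HT-1080 with IDH1 knockdown, 750 per well, RPMI/5% FBS. Exposure: 48 h at 37 °C following 2 h pre-incubation. Read: CellTiter-Glo luminescence; fitted concentration-response, curve class assigned.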
TGFb SMAD3 inh: TGF-b pathway inhibition; HepG2 CAGA-GFP TGF-b/SMAD3 reporter, GFP fluorescence, 18 h; TGF-beta stimulated, 500 pg/mL final; Potency, µM (doses to about 46.1 µM), usual class: inhibitors; 410,000 tested, 1.2% active; note: nearly all actives have a fitted effect of over 65% in size
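TGF-beta reporter screen: HEPG2 CAGA-GFP, 1% FBS, 500 pg/mL TGF-beta final, 18 h; per-cell GFP summed per well; curves fitted and categorized by class.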
ATXN viability: reduces viability in counter-screen for ATXN expression inhibitors | S2 cells (HEK-293 line with an ATXN2-luciferase reporter) viability, CellTiter-Fluor protease fluorescence, 24 h | 400,000 tested, 0.49% active | Potency, µM (titrated, usually from 56.7 µM), actives largely listed as cytotoxic; note: nearly all actives have a fitted effect of over 40% in size
ATXN2 expr inh: reduces ATXN2 reporter expression in HEK-293 cells. HEK-293 ATXN2-luciferase reporter, luminescence, 24 h. Potency, µM (doses to about 57 µM), hits mostly inhibitors. 360,000 tested, 0.72% active. AID 1745845; note: nearly all actives have a fitted effect of over 55% in size
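qHTS (up to 57 uM final) was run with 24 h compound exposure of reporter cells at 37 °C. Each well was multiplexed: SteadyGlo luminescence measured ATXN2-luciferase expression after a fluorogenic Gly-Phe-AFC viability readout (25 uM final).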
HT1080NT lethal: kills 2HG-producing HT-1080-NT fibrosarcoma cells; Potency, µM (doses to about 46.1 µM), most hits filed as cytotoxic; 360,000 tested, 1.6% active; HT-1080-NT fibrosarcoma viability, CellTiter-Glo ATP luminescence, 48 h; AID 686970;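 note: NT is the 2HG producing partner of a matched IDH1 knockdown line; nearly all actives have a fitted effect of over 55% in size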
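Read-out is CellTiter-Glo luminescence after 10 minutes at room temperature, following 48 hours' compound treatment of HT-1080-NT cells (750 cells/well, RPMI, 5% FBS, 37 degrees C).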
A number is an active result; – = inactive; ? = inconclusive; · = no result shown; [ ] = remark or other dose. Shown are actives, neighbours in structure and some others; about 3.8% of the full set was active somewhere. Calls come from the whole dose curve; as a rule, active = well fitted curve in the direction sought with a large enough effect; inconclusive = small, poorly fitted or top-dose-only effect, or another doubt; inactive = no such curve, though single readings can be large; an effect the other way counts as inactive or inconclusive.

SMILES	HepG2 viability	HT1080 IDH1KD tx	TGFb SMAD3 inh	ATXN viability	ATXN2 expr inh	HT1080NT lethal
COc1ccc(C2(CNC(=O)C(=O)Nc3cccc(C(F)(F)F)c3)CCCC2)cc1OC	–	·	–	–	–	·
Cc1ccc(/C=N/NC(=O)c2cc(C)oc2C)cc1	–	21µM	–	–	–	?
Cc1ccc(-c2noc(-c3ccc(NCc4cccnc4)c([N+](=O)[O-])c3)n2)cc1	–	·	–	–	–	·
O=C(Nc1nc2c(F)cccc2s1)c1ccc(S(=O)(=O)N2CCOCC2)cc1	–	·	–	–	–	·
COc1ccccc1CCn1cnc2c3cc(C)ccc3n(C)c2c1=O	–	–	–	–	–	–
CCCCC1CN(CCNC(=O)c2ccccn2)Cc2ccccc2O1 (configuration not stated)	·	·	·	–	·	·
CCCCC[n+]1ccn(-c2nc3ccccc3nc2[N-]S(=O)(=O)c2ccc(C)cc2)c1	–	–	–	–	–	–
CC(=O)c1ccc(NC(=O)c2nn(C)c3c2COc2ccccc2-3)cc1	–	·	–	·	·	·
CCOc1ccc2nc(NC(=O)c3ccccn3)sc2c1	–	16µM	–	?	25µM	?
COc1ccc(Cc2nnc(N/N=C/c3ccc(O)cc3)[nH]c2=O)cc1OC	–	?	?	?	1.58µM	?
Cc1cnc(C)c(-c2cc(F)cc3c2OC(CNC(=O)Cc2c(C)noc2C)C3)n1 (configuration not stated)	·	·	·	–	·	·
Cc1cc(C)nc(SC2=CS(=O)(=O)c3ccccc32)n1	–	?	–	?	?	23µM
COc1ccccc1C/C(N)=N/OC(=O)c1ccc(C)c([N+](=O)[O-])c1	–	10µM	–	–	–	–[9.24 µM]
CCOc1ccccc1CNC(=O)Cn1c(-c2ccccc2)cc(C(C)=O)c1C	–	·	–	–	–	·
CC(C)NC(=O)CSc1nc2ccccc2nc1N1CCCCC1	–	·	–	–	–	·
Cc1cc(Br)ccc1NC(=O)c1cc2c(s1)-c1ccccc1SC2	–	·	·	·	·	·
O=C(Nc1ccc(OC(F)(F)F)cc1)c1[nH]ncc1[N+](=O)[O-]	–	–	11µM	–	–	–
CN(C(=O)CSc1nc2ccccc2n1CC(=O)N(C)C1CCCCC1)c1ccccc1	–	·	–	?	–	·
CC(Nc1cccc2ccccc12)C(=O)N/N=C/c1ccccn1 (configuration not stated)	–	7.1µM	?	–	–	14µM
COc1ccc2[nH]c3c(NCCC4=CCCCC4)ncnc3c2c1	–	16µM	?	?	?	29µM
CCc1ccc(OCc2ccccc2C(=O)Nc2ccc3nc(C)cc(N)c3c2)cc1	4µM	·	4µM	·	17µM	·
COc1cc(/C=C/C(=O)c2cccc([N+](=O)[O-])c2)cc(OC)c1OC	–	?	?	?	–	?
O=C(CSc1ccccn1)Nc1nonc1[N+](=O)[O-]	13µM	?	11µM	13µM	·	21µM
COc1ccc(CCN2C(=O)CSC2=Nc2ccc(C(C)C)cc2)cc1OC	–	5.8µM	?	–	–	?
O=C(CN1C=NS(=O)(=O)c2ccc(C(F)(F)F)cc21)Nc1cccc(C(F)(F)F)c1	–	·	–	–	–	·
SMILES	HepG2 viability	HT1080 IDH1KD tx	TGFb SMAD3 inh	ATXN viability	ATXN2 expr inh	HT1080NT lethal
O=C(CN1CCCN(Cc2cccc(F)c2)S1(=O)=O)Nc1ccc2c(c1)OCCO2	–	·	?	?	–	·
CCn1ncc(C2=NOC(C(=O)NCc3ccc(Cl)cc3)C2)c1C (configuration not stated)	–	6.3µM	–	?	–	4.5µM
Cc1cc(-c2nnc3n2N=C(c2ccc(-c4ccccc4)cc2)CS3)n[nH]1	–	?	?	?	?	23µM
COC(=O)c1c(NC(=O)Cc2coc3cc(C)ccc23)sc2c1CCCC2	–	·	–	–	–	·
O=C(O)c1ccc(N/N=C/c2ccc(-c3ccccc3Cl)o2)cc1	–	23µM	–	–	–	?
Fc1ccc(C(CCNCc2ccccn2)c2ccc(Cl)cc2)cc1 (configuration not stated)	13µM	21µM	?	–	–	18µM
O=C(CCOc1ccccc1)N1CCN(c2ccc(O)cc2)CC1	–	4.61µM	–	?	?	1.46µM
COc1ccc2cccc(CCNC(C)=O)c2c1	·	·	·	–	–	·
Cc1ccc(/C=N/Nc2ccc(C(=O)O)cc2)s1	–	–	–	–	0.95µM	–
Cn1cccc/c1=N\c1cccc[n+]1C	–	23µM	–	–	·	–
CCN1CCc2nc(NC(=O)c3ccccc3)sc2C1	–	–	–	–	–	–
CCOC(=O)c1cc(-c2ccc(F)cc2)n(CCC(=O)Nc2ccccc2OC)c1C	–	·	?	·	·	·
CCC1(CC)C(=O)C2=C3C1[C@H](C(=O)OC)CC(C(=O)OC)C[C@H]3[C@H]1C(=O)N(C)C(=O)[C@H]1[C@H]2C (some centres not stated)	–	·	–	·	·	·
N#Cc1ncn(C2OC(CO)C(O)C2O)c1N (configuration not stated)	–	–	–	–	·	–
CCCn1c2ccccc2c2nnc(SCCN3CCOCC3)nc21	–	?	–	–	–	–
COc1ccc(CNC(=S)Nc2ccc3nc(N4CCN(C)CC4)cc(C)c3c2)cc1	–	?	?	–	–	16µM
COc1ccc(/C=C/C(=O)c2cc(F)ccc2OC(=O)c2ccccc2C)cc1OC	–	3.26µM	?	?	–	1.3µM
CCCn1c(C)cc(C(=O)CN2C(=O)c3ccccc3S2(=O)=O)c1C	–	–	–	–	·	–
CCCC(C(=O)NCCC(C)C)N(Cc1ccc(OC)cc1)C(=O)c1snc(C(N)=O)c1N (configuration not stated)	–	–	–	23.8µM	–	–
COc1ccccc1N(CC(=O)N/N=C/c1c(O)ccc2ccccc12)S(C)(=O)=O	–	?	–	–	8.9µM	?
C=CCCC(=O)Nc1nc(C)c(-c2csc(Nc3cc(OC)ccc3OC)n2)s1	–	7.3µM	?	–	–	7.3µM
Cn1ncc(N=Cc2c(O)ccc3ccccc23)c1C(=O)N1CCOCC1	–	–	–	–	–	–
O=C(NNC(=S)NC(=O)C12CC3CC(CC(C3)C1)C2)c1ccncc1	–	7.9µM	–	–	–	13µM
